According to PubChem BioAssay:
“And” between values parts separate entries of the source, which are not always exact repeats. Identical values can stand only once. A structure can be active in one record and inactive in another. The source made the active and inactive calls. Cut-off read from the data, not from the text of the source: active = inhibition above about 80%; inactive = the rest.

Experiment: growth inhibition, single agents and combos, HD-MB03, cell-based, BGB or cisplatin IC20 combos, synergistic combos for chromothripsis tumors (AID 1671455);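 note: 0% = vehicle DMSO and 100% = high DMSO as cytotoxic control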
Conditions: HD-MB03 medulloblastoma cells, measured here: combo with BGB at IC20, at 0.5 µM, stronger effect = higher value

Compound	inhibition
Cc1c(N)nc(C(CC(N)=O)NCC(N)C(N)=O)nc1C(=O)NC(C(=O)NC(C)C(O)C(C)C(=O)NC(C(=O)NCCc1nc(-c2nc(C(=O)NCCC[S+](C)C)cs2)cs1)C(C)O)C(O[C@@H]1O[C@@H](CO)[C@@H](O)[C@H](O)[C@@H]1O[C@H]1O[C@H](CO)[C@@H](O)[C@H](OC(N)=O)[C@@H]1O)c1cnc[nH]1 (stereo not given in full)	54.2% and 75.3%
O=c1[nH]c(=O)n(C2OC(CO)C(O)C2O)cc1F (stereo not given)	71.1%
O=P(O)(NCCCl)NCCCl	-26.7%
CC1(C)C(C(=O)Nc2ccc(S(=O)(=O)c3ccc(NC(=O)C4C(C)(C)C4(C)C)cc3)cc2)C1(C)C	-12.1%
CCC1(O)C(=O)OCc2c1cc1n(c2=O)Cc2cc3ccccc3nc2-1 (stereo not given)	96.5% and 99.2%
NC(Cc1ccc(N(CCCl)CCCl)cc1)C(=O)O (stereo not given)	19.3%
COc1cc([C@@H]2c3cc4c(cc3[C@H](O)[C@H]3COC(=O)[C@H]23)OCO4)cc(OC)c1O	61.9% and 65.3%
COc1cc(C2c3cc4c(cc3C(O)C3COC(=O)C23)OCO4)cc(OC)c1OC (stereo not given)	82.3%

Same assay, conditions: HD-MB03 medulloblastoma cells, measured here: combo with cisplatin at IC20, at 0.5 µM, stronger effect = higher value

Compound	inhibition
Cc1c(N)nc(C(CC(N)=O)NCC(N)C(N)=O)nc1C(=O)NC(C(=O)NC(C)C(O)C(C)C(=O)NC(C(=O)NCCc1nc(-c2nc(C(=O)NCCC[S+](C)C)cs2)cs1)C(C)O)C(O[C@@H]1O[C@@H](CO)[C@@H](O)[C@H](O)[C@@H]1O[C@H]1O[C@H](CO)[C@@H](O)[C@H](OC(N)=O)[C@@H]1O)c1cnc[nH]1 (stereo not given in full)	40% and 68.2%
O=c1[nH]c(=O)n(C2OC(CO)C(O)C2O)cc1F (stereo not given)	54%
O=P(O)(NCCCl)NCCCl	-18.9%
CC1(C)C(C(=O)Nc2ccc(S(=O)(=O)c3ccc(NC(=O)C4C(C)(C)C4(C)C)cc3)cc2)C1(C)C	-33.5%
CCC1(O)C(=O)OCc2c1cc1n(c2=O)Cc2cc3ccccc3nc2-1 (stereo not given)	97.2% and 99.2%
NC(Cc1ccc(N(CCCl)CCCl)cc1)C(=O)O (stereo not given)	20.5%
COc1cc([C@@H]2c3cc4c(cc3[C@H](O)[C@H]3COC(=O)[C@H]23)OCO4)cc(OC)c1O	71.7% and 65.8%
COc1cc(C2c3cc4c(cc3C(O)C3COC(=O)C23)OCO4)cc(OC)c1OC (stereo not given)	76.1%

Experiment: growth inhibition, single agents and combos, UWB1.289, cell-based, BGB or cisplatin combos, synergistic combos for chromothripsis tumors (AID 1671456);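 note: cells exposed to compound for four days; 0% = vehicle DMSO and 100% = killing by high DMSO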
Conditions: UWB1.289 ovarian carcinoma cells, at 0.5 µM, stronger effect = higher value

Compound	inhibition
Cc1c(N)nc(C(CC(N)=O)NCC(N)C(N)=O)nc1C(=O)NC(C(=O)NC(C)C(O)C(C)C(=O)NC(C(=O)NCCc1nc(-c2nc(C(=O)NCCC[S+](C)C)cs2)cs1)C(C)O)C(O[C@@H]1O[C@@H](CO)[C@@H](O)[C@H](O)[C@@H]1O[C@H]1O[C@H](CO)[C@@H](O)[C@H](OC(N)=O)[C@@H]1O)c1cnc[nH]1 (stereo not given in full)	22.8% (inactive) and 41.7% (inactive)
O=c1[nH]c(=O)n(C2OC(CO)C(O)C2O)cc1F (stereo not given)	33.5% (inactive)
O=P(O)(NCCCl)NCCCl	-15.1% (inactive)
CC1(C)C(C(=O)Nc2ccc(S(=O)(=O)c3ccc(NC(=O)C4C(C)(C)C4(C)C)cc3)cc2)C1(C)C	-16.5% (inactive)
CCC1(O)C(=O)OCc2c1cc1n(c2=O)Cc2cc3ccccc3nc2-1 (stereo not given)	66.6% (inactive) and 83.3% (active)
NC(Cc1ccc(N(CCCl)CCCl)cc1)C(=O)O (stereo not given)	-2.07% (inactive)
COc1cc([C@@H]2c3cc4c(cc3[C@H](O)[C@H]3COC(=O)[C@H]23)OCO4)cc(OC)c1O	44% (inactive) and 35.9% (inactive)
COc1cc(C2c3cc4c(cc3C(O)C3COC(=O)C23)OCO4)cc(OC)c1OC (stereo not given)	44.8% (inactive)

Same assay, conditions: UWB1.289 ovarian carcinoma cells, measured here: inhibition with BGB combination, at 0.05 µM, stronger effect = higher value

Compound	inhibition
Cc1c(N)nc(C(CC(N)=O)NCC(N)C(N)=O)nc1C(=O)NC(C(=O)NC(C)C(O)C(C)C(=O)NC(C(=O)NCCc1nc(-c2nc(C(=O)NCCC[S+](C)C)cs2)cs1)C(C)O)C(O[C@@H]1O[C@@H](CO)[C@@H](O)[C@H](O)[C@@H]1O[C@H]1O[C@H](CO)[C@@H](O)[C@H](OC(N)=O)[C@@H]1O)c1cnc[nH]1 (stereo not given in full)	12.4% and -1.23%
O=c1[nH]c(=O)n(C2OC(CO)C(O)C2O)cc1F (stereo not given)	-10.9%
O=P(O)(NCCCl)NCCCl	-6.88%
CC1(C)C(C(=O)Nc2ccc(S(=O)(=O)c3ccc(NC(=O)C4C(C)(C)C4(C)C)cc3)cc2)C1(C)C	-34%
CCC1(O)C(=O)OCc2c1cc1n(c2=O)Cc2cc3ccccc3nc2-1 (stereo not given)	12.6% and 11.7%
NC(Cc1ccc(N(CCCl)CCCl)cc1)C(=O)O (stereo not given)	-36%
COc1cc([C@@H]2c3cc4c(cc3[C@H](O)[C@H]3COC(=O)[C@H]23)OCO4)cc(OC)c1O	-0.844% and 8.28%
COc1cc(C2c3cc4c(cc3C(O)C3COC(=O)C23)OCO4)cc(OC)c1OC (stereo not given)	11.9%

Same assay, conditions: UWB1.289 ovarian carcinoma cells, measured here: inhibition with cisplatin combination, at 0.05 µM, stronger effect = higher value

Compound	inhibition
Cc1c(N)nc(C(CC(N)=O)NCC(N)C(N)=O)nc1C(=O)NC(C(=O)NC(C)C(O)C(C)C(=O)NC(C(=O)NCCc1nc(-c2nc(C(=O)NCCC[S+](C)C)cs2)cs1)C(C)O)C(O[C@@H]1O[C@@H](CO)[C@@H](O)[C@H](O)[C@@H]1O[C@H]1O[C@H](CO)[C@@H](O)[C@H](OC(N)=O)[C@@H]1O)c1cnc[nH]1 (stereo not given in full)	12.6% and 30.8%
O=c1[nH]c(=O)n(C2OC(CO)C(O)C2O)cc1F (stereo not given)	10.1%
O=P(O)(NCCCl)NCCCl	-8.03%
CC1(C)C(C(=O)Nc2ccc(S(=O)(=O)c3ccc(NC(=O)C4C(C)(C)C4(C)C)cc3)cc2)C1(C)C	-37.9%
CCC1(O)C(=O)OCc2c1cc1n(c2=O)Cc2cc3ccccc3nc2-1 (stereo not given)	11.3% and 20.8%
NC(Cc1ccc(N(CCCl)CCCl)cc1)C(=O)O (stereo not given)	-22.5%
COc1cc([C@@H]2c3cc4c(cc3[C@H](O)[C@H]3COC(=O)[C@H]23)OCO4)cc(OC)c1O	0.424% and -0.759%
COc1cc(C2c3cc4c(cc3C(O)C3COC(=O)C23)OCO4)cc(OC)c1OC (stereo not given)	39.3%
